Assay outcomes (PubChem)
EBV gp42 inh – blocks Epstein-Barr virus glycoprotein 42 binding; Q1HVG2; Fluorescence polarization binding assay, mP read-out; inhibition, % (tested at 21.74 µM); actives 0.42% (n = 220,000); AID 1085; in the data active = inhibition above about 50%
Target sequence (Q1HVG2 whole entry, looked up): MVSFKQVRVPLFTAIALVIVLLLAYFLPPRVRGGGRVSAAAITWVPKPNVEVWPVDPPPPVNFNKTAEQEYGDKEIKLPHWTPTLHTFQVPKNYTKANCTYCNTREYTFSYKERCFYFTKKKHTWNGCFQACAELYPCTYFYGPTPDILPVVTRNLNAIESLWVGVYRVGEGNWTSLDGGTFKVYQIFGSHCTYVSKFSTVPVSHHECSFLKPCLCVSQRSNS
MEX-5 binding – C. elegans MEX-5 TCR-2 RNA binding activity | Q9XUB2 | MEX-5/FITC-TCR2 RNA binding, fluorescence polarization; hits give low values | activity score (negative = inhibition of binding), % at 10 µM | actives 0.38% (n = 300,000) | AID 1832;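 active = inhibition past about -25% in most replicates, and total fluorescence under double the plate's negative control median, limit read from the data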;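 note: 0% = DMSO and -100% = 5 µM competing unlabeled TCR2 RNA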
PABP FP inh – PABP-poly(A) binding inhibition. calls only at 35 µM. PABP-poly(A) RNA binding, fluorescence polarization. actives 1% (n = 290,000). P11940;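 note: calls also rest on retests at 20 µM and on dose response follow-up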
eIF4H inh – inhibitors of RNA binding by human eIF4H | eIF4H fluorescence polarization binding assay | inhibition, % at 35 µM | actives 0.94% (n = 290,000);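 note: calls also rest on retests at 20 µM and on dose response follow-up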
PABP1 MLLE inh – inhibitors of microRNA-mediated deadenylation, human PABP1 MLLE binding; P11940; GST-MLLE / FITC-PAM2 fluorescence polarization; inhibition, % at 20 µM; actives 0.36% (n = 360,000); in the data active = inhibition above about 35%, passing the limit was not always enough;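 note: plate controls were DMSO wells with GST-MLLE for no effect and wells lacking GST-MLLE protein for full effect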
An asterisk follows results filed as active. The list is not random: actives were taken first. Their share in the collection is about 1.8%. Unless noted, the rule behind the calls is not given here.

What do the screens show for `COc1cc(C2C(C#N)=C(N)Oc3cc(C)oc(=O)c32)cc(OC)c1OC` (stereo not drawn)?
EBV gp42 inh: -11; MEX-5 binding: -1; PABP FP inh: inactive; eIF4H inh: 8; PABP1 MLLE inh: 5

Results for O=C(O)c1ccc(NS(=O)(=O)c2ccc3c(c2)C2C=CCC2C(c2ccccc2F)N3)cc1 (stereo not drawn) ?
EBV gp42 inh: 32; PABP FP inh: active; eIF4H inh: 97; PABP1 MLLE inh: -13

How did O=C(NC(=S)Nc1ccccc1O)c1cccnc1 do in these assays?
MEX-5 binding: -1; PABP FP inh: inactive; eIF4H inh: 4; PABP1 MLLE inh: 32

Results for COc1ccccc1N=c1oc2c(OC)cccc2cc1C(=O)NCc1ccco1 ?
EBV gp42 inh: 11; MEX-5 binding: -7; PABP FP inh: inactive; eIF4H inh: 15; PABP1 MLLE inh: -11

What do the screens show for `Cn1c2ccccc2c2cc(/C=N/NC(=O)c3cc(O)ccc3O)ccc21`?
MEX-5 binding: 1; PABP FP inh: active; eIF4H inh: 86*; PABP1 MLLE inh: -1

Results for CCCOc1ccc(/C=c2\sc3nc(-c4ccco4)nn3c2=O)cc1OCC ?
EBV gp42 inh: 36; MEX-5 binding: -67*; PABP FP inh: inactive; eIF4H inh: 52; PABP1 MLLE inh: 24

What do the screens show for `Cc1cc(C=O)c(C)n1-c1cc(C(=O)O)cc(C(=O)O)c1`?
EBV gp42 inh: -17; MEX-5 binding: -4; PABP FP inh: inactive; eIF4H inh: 90; PABP1 MLLE inh: 3

Results for COc1ccc(-n2c(O)c(/C=N/NS(=O)(=O)c3ccc(C)cc3)c3ccccc3c2=O)cc1OC ?
EBV gp42 inh: -22; MEX-5 binding: 5; PABP FP inh: inactive; eIF4H inh: inconclusive; PABP1 MLLE inh: inactive

What do the screens show for `COc1ccc(/C=C2\Oc3cc(OCC(=O)N4CCC[C@H]4CO)ccc3C2=O)c(OC)c1`?
MEX-5 binding: -1; PABP FP inh: active; eIF4H inh: 73; PABP1 MLLE inh: -42

How did Cc1ccc(NC2=C(NC(=O)c3ccccc3)C(=O)c3ccccc3C2=O)cc1Cl do in these assays?
EBV gp42 inh: 2; MEX-5 binding: 1; PABP FP inh: inactive; eIF4H inh: -6; PABP1 MLLE inh: 46*

What do the screens show for `O=c1[nH]c2c(s1)C=Nc1ccccc1N2`?
EBV gp42 inh: 119*; MEX-5 binding: -72*; PABP FP inh: inconclusive; eIF4H inh: inconclusive; PABP1 MLLE inh: 167

Results for CC(NC(=O)/C(C#N)=C/c1ccc(OCC(=O)O)cc1)c1ccccc1 (stereo not drawn) ?
MEX-5 binding: 0; PABP FP inh: active; eIF4H inh: 16; PABP1 MLLE inh: -85

How did Cc1cnc(C(=O)NNC(=O)c2ccc(Br)cc2)cn1 do in these assays?
MEX-5 binding: -41*; PABP1 MLLE inh: 12

Results for O=CN/N=C/c1c(O)ccc2ccccc12 ?
EBV gp42 inh: 46; MEX-5 binding: inconclusive; PABP FP inh: inactive; eIF4H inh: 91; PABP1 MLLE inh: 96

What do the screens show for `Cc1ccc(-n2cnc3c(=O)[nH]cnc32)cc1[N+](=O)[O-]`?
PABP1 MLLE inh: 7

How did COc1cccc(-c2nc(CSCC(=O)NCC3CCCO3)c(C)o2)c1 (stereo not drawn) do in these assays?
EBV gp42 inh: -10; MEX-5 binding: 1; PABP FP inh: inactive; eIF4H inh: -5; PABP1 MLLE inh: 46*

What do the screens show for `CC(=O)Nc1ccc(S(=O)(=O)NNC(=O)c2ccc(S(=O)(=O)N3CCCCC3)cc2)cc1`?
EBV gp42 inh: -24; MEX-5 binding: 1; PABP FP inh: inactive; eIF4H inh: -5; PABP1 MLLE inh: -2

How did CCN(CC)c1ccc2nc3ccccc3[n+](CC)c2c1 do in these assays?
MEX-5 binding: -6; PABP FP inh: active; eIF4H inh: 39; PABP1 MLLE inh: -113

Results for CC(=O)Nc1ccc(SC[C@H](Cc2ccccc2)N2CCN(CCc3ccccc3)CCC2=O)cc1 ?
EBV gp42 inh: -13; MEX-5 binding: 0; PABP FP inh: inactive; eIF4H inh: -4; PABP1 MLLE inh: 30

How did CC(C)c1ccccc1NC(=O)Nc1nnc([C@H]2C[C@H](O)[C@@H](CO)O2)s1 do in these assays?
PABP1 MLLE inh: 3

How did CC(=O)c1sc(NCc2ccc(C)cc2)nc1C do in these assays?
MEX-5 binding: 1; PABP FP inh: inactive; eIF4H inh: 5; PABP1 MLLE inh: -1

What do the screens show for `CC1=C(C(=O)OCc2ccccc2)C(c2ccccc2[N+](=O)[O-])NC(=O)N1C` (stereo not drawn)?
MEX-5 binding: -39*; PABP FP inh: inconclusive; eIF4H inh: inconclusive; PABP1 MLLE inh: 34

What do the screens show for `CCCCCCC(=O)N(O)C1CC(=O)N(c2ccc(Cl)cc2)C1=O` (stereo not drawn)?
EBV gp42 inh: -32; MEX-5 binding: 1; PABP FP inh: inactive; eIF4H inh: -12; PABP1 MLLE inh: 23

How did COc1ccc(C#Cc2cccc(-c3nc(C(=O)N4CCN(C)CC4)cc4c3[C@H](CCO)N(S(=O)C(C)(C)C)C4)c2)cc1OC (stereo partly drawn) do in these assays?
PABP1 MLLE inh: -14
